Among the targets are ALX4 (Homo sapiens, UniProt Q9H161 200-286, Q225E); HOXC9 (Homo sapiens, UniProt P31274 178-260, R222W); HESX1 (Homo sapiens, UniProt Q9UBX0 95-180).
What all share (test): PBM; 200 nM protein, PBS
Holding throughout (conditions): dsDNA, one strand shown

The target of experiment [1] is HOXB6 (Homo sapiens, UniProt P17509 132-218, K202E).
Experiment [2] addresses HOXB6 (Homo sapiens, UniProt P17509 132-218).
A further experiment deals with T1, SIX6 (Homo sapiens, UniProt O95475 114-200, T165G).
T1 sequence: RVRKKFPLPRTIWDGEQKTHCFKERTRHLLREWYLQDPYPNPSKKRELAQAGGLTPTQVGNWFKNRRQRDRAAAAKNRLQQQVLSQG

The target of experiment [3] is HOXA2 (Homo sapiens, UniProt O43364 129-215, R185T).
HOXA2 (Homo sapiens, UniProt O43364 129-215, R185T), sequence (O43364 129-215 R185T): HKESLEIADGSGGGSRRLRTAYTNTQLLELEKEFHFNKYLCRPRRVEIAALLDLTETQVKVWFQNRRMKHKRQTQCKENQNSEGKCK
In experiment [4] the target is HOXB9 (Homo sapiens, UniProt P17482 171-250).
HOXB9 (Homo sapiens, UniProt P17482 171-250), sequence (P17482 171-250): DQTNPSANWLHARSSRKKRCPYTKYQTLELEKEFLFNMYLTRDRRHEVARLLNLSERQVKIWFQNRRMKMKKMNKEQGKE
The target of experiment [5] is HOXB9 (Homo sapiens, UniProt P17482 171-250, R186Q).
HOXB9 (Homo sapiens, UniProt P17482 171-250, R186Q), sequence (P17482 171-250 R186Q): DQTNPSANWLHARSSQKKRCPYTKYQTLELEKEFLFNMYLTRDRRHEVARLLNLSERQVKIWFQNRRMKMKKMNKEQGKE
The target in experiment [6] is HOXA2 (Homo sapiens, UniProt O43364 129-215).
HOXA2 (Homo sapiens, UniProt O43364 129-215), sequence (O43364 129-215): as the sequence (O43364 129-215 R185T) above, with T57R counted along it
Experiment [7] concerns the target HOXA2 (Homo sapiens, UniProt O43364 129-215, R185K).
In experiment [8] the target is T2, NKX2-6 (Homo sapiens, UniProt A6NCS4 118-204, R150C).
T2 sequence: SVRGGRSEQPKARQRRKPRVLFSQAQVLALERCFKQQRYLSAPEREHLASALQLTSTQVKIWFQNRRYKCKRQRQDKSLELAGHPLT

In experiment [9] the target is MSX2 (Homo sapiens, UniProt P35548 130-214, R199I).
MSX2 (Homo sapiens, UniProt P35548 130-214, R199I), sequence (P35548 130-214 R199I): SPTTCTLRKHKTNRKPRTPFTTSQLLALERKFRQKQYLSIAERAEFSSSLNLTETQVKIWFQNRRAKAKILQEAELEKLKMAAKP
In experiment [10] the target is MSX2 (Homo sapiens, UniProt P35548 130-214).
MSX2 (Homo sapiens, UniProt P35548 130-214), sequence (P35548 130-214): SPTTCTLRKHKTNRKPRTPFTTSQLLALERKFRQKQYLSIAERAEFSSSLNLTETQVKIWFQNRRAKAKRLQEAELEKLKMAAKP
Experiment [11] addresses MSX2 (Homo sapiens, UniProt P35548 130-214, F161Y).
Experiment [12] concerns the target HOXA2 (Homo sapiens, UniProt O43364 129-215, Y150S).
Experiment [13] deals with HOXD13 (Homo sapiens, UniProt P35453 263-343, T313R).
HOXD13 (Homo sapiens, UniProt P35453 263-343, T313R), sequence (P35453 263-343 T313R): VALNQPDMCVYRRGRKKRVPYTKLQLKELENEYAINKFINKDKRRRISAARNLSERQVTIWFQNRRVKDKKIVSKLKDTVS
The target of experiment [14] is HOXD13 (Homo sapiens, UniProt P35453 263-343).
HOXD13 (Homo sapiens, UniProt P35453 263-343), sequence (P35453 263-343): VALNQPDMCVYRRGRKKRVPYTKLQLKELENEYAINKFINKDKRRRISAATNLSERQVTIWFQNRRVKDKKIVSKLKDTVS
The target of experiment [15] is HOXD13 (Homo sapiens, UniProt P35453 263-343, T313A).
HOXD13 (Homo sapiens, UniProt P35453 263-343, T313A), sequence (P35453 263-343 T313A): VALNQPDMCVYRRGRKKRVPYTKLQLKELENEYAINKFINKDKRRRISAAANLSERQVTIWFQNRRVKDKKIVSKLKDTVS
In experiment [16] the target is ALX1 (Homo sapiens, UniProt Q15699 118-204, L144V).
ALX1 (Homo sapiens, UniProt Q15699 118-204, L144V), sequence (Q15699 118-204 L144V): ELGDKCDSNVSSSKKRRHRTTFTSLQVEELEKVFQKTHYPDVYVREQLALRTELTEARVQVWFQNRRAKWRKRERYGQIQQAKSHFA
The target of experiment [17] is ALX3 (Homo sapiens, UniProt O95076 139-225, N203Q).
ALX3 (Homo sapiens, UniProt O95076 139-225, N203Q), sequence (O95076 139-225 N203Q): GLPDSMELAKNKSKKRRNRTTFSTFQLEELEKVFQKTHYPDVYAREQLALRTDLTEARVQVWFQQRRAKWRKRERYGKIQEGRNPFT
In experiment [18] the target is T3, NKX2-6 (Homo sapiens, UniProt A6NCS4 118-204).
T3 sequence: T2 sequence with C33R

Experiment [19] has as its target ALX1 (Homo sapiens, UniProt Q15699 118-204, L144R).
For experiment [20], the target named is ALX3 (Homo sapiens, UniProt O95076 139-225).
ALX3 (Homo sapiens, UniProt O95076 139-225), sequence (O95076 139-225): as the sequence (O95076 139-225 N203Q) above, with Q65N counted along it
The target of experiment [21] is ALX3 (Homo sapiens, UniProt O95076 139-225, L168Q).
ALX3 (Homo sapiens, UniProt O95076 139-225, L168Q), sequence (O95076 139-225 L168Q): as the sequence (O95076 139-225 N203Q) above, with L30Q, Q65N counted along it
The target in experiment [22] is T4, NKX2-6 (Homo sapiens, UniProt A6NCS4 118-204, F151L).
T4 sequence: T2 sequence with C33R, F34L

Experiment [23] deals with ALX3 (Homo sapiens, UniProt O95076 139-225, L168V).
ALX3 (Homo sapiens, UniProt O95076 139-225, L168V), sequence (O95076 139-225 L168V): as the sequence (O95076 139-225 N203Q) above, with L30V, Q65N counted along it
Experiment [24] has as its target ALX1 (Homo sapiens, UniProt Q15699 118-204).
In experiment [25] the target is ALX3 (Homo sapiens, UniProt O95076 139-225, N203S).
ALX3 (Homo sapiens, UniProt O95076 139-225, N203S), sequence (O95076 139-225 N203S): as the sequence (O95076 139-225 N203Q) above, with Q65S counted along it

Changes are numbered by the printed parent chain.

HOXA2 (Homo sapiens, UniProt O43364 129-215, Y150S), sequence (O43364 129-215 Y150S): as the sequence (O43364 129-215 R185T) above, with Y22S, T57R counted along it
HOXB6 (Homo sapiens, UniProt P17509 132-218), sequence (P17509 132-218): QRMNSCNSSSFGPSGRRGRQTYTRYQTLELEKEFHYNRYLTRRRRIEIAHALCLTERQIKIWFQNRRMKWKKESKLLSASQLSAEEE
HOXA2 (Homo sapiens, UniProt O43364 129-215, R185K), sequence (O43364 129-215 R185K): as the sequence (O43364 129-215 R185T) above, with T57K counted along it
HOXB6 (Homo sapiens, UniProt P17509 132-218, K202E), sequence (P17509 132-218 K202E): as the sequence (P17509 132-218) above, with K71E counted along it
HOXC9, sequence (P31274 178-260 R222W): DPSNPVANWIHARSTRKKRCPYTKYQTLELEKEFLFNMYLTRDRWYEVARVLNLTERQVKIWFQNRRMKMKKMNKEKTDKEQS
ALX4, sequence (Q9H161 200-286 Q225E): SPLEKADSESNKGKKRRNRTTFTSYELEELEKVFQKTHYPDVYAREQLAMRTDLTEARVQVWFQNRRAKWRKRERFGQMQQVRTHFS
HESX1, sequence (Q9UBX0 95-180): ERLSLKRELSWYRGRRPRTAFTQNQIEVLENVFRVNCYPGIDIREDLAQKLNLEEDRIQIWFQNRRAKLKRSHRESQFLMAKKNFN
ALX1 (Homo sapiens, UniProt Q15699 118-204), sequence (Q15699 118-204): as the sequence (Q15699 118-204 L144V) above, with V27L counted along it
ALX1 (Homo sapiens, UniProt Q15699 118-204, L144R), sequence (Q15699 118-204 L144R): as the sequence (Q15699 118-204 L144V) above, with V27R counted along it
MSX2 (Homo sapiens, UniProt P35548 130-214, F161Y), sequence (P35548 130-214 F161Y): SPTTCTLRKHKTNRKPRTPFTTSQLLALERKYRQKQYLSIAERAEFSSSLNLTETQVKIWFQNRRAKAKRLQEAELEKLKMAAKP

On to CTCGGCTC, for which the binding signal with HOXB6 [1] was 9.06 upbm affinity estimate (log intensity, higher = more binding, comparable within an allelic series); with HOXB6 [2], 8.95 upbm affinity estimate (log intensity, higher = more binding, comparable within an allelic series).

As to AATAAATA, the binding signal in the experiment with ALX4 is 11 upbm affinity estimate (log intensity, higher = more binding, comparable within an allelic series); with HOXC9 it was 11 upbm affinity estimate (log intensity, higher = more binding, comparable within an allelic series).

For the sequence AATAAAAG, the binding signal in the experiment with ALX4 was 10.4 upbm affinity estimate (log intensity, higher = more binding, comparable within an allelic series); with HOXC9 it was 11 upbm affinity estimate (log intensity, higher = more binding, comparable within an allelic series).

Regarding GGTATTAC, the binding signal is 9.66 upbm affinity estimate (log intensity, higher = more binding, comparable within an allelic series) with HOXB6 [1] and 10.2 upbm affinity estimate (log intensity, higher = more binding, comparable within an allelic series) with HOXB6 [2].

As for CCAATTTC, the binding signal in the experiment with HOXB6 [1] is 9.48 upbm affinity estimate (log intensity, higher = more binding, comparable within an allelic series); with HOXB6 [2], 10.1 upbm affinity estimate (log intensity, higher = more binding, comparable within an allelic series).

As to AATGGCTA, the binding signal with HOXB6 [1] was 9.56 upbm affinity estimate (log intensity, higher = more binding, comparable within an allelic series); with HOXB6 [2] it was 10.8 upbm affinity estimate (log intensity, higher = more binding, comparable within an allelic series).

As to TCTCATAA, the binding signal with HOXB6 [1] is 9.55 upbm affinity estimate (log intensity, higher = more binding, comparable within an allelic series); in the experiment with HOXB6 [2], 10.4 upbm affinity estimate (log intensity, higher = more binding, comparable within an allelic series).

For the sequence GACACCTC, the binding signal in the experiment with SIX6 was 10.4 upbm affinity estimate (log intensity, higher = more binding, comparable within an allelic series).

As for TCATATCA, the binding signal in the experiment with SIX6 was 11.2 upbm affinity estimate (log intensity, higher = more binding, comparable within an allelic series).

As for ATCAATAG, the binding signal is 9.12 upbm affinity estimate (log intensity, higher = more binding, comparable within an allelic series) with HOXA2 [3]; 10.1 upbm affinity estimate (log intensity, higher = more binding, comparable within an allelic series) in the experiment with HOXB9 [4]; 10.1 upbm affinity estimate (log intensity, higher = more binding, comparable within an allelic series) with HOXB9 [5]; 9.47 upbm affinity estimate (log intensity, higher = more binding, comparable within an allelic series) with HOXA2 [6].

For the sequence GGTGATTA, the binding signal with HOXA2 [3] is 12.6 upbm affinity estimate (log intensity, higher = more binding, comparable within an allelic series); in the experiment with HOXA2 [7], 13.1 upbm affinity estimate (log intensity, higher = more binding, comparable within an allelic series).

For the sequence GAATTCTA, in the experiment with HESX1, the binding signal is 6.97 upbm affinity estimate (log intensity, higher = more binding, comparable within an allelic series).

With AGGTGTGA, in the experiment with SIX6, the binding signal is 10.5 upbm affinity estimate (log intensity, higher = more binding, comparable within an allelic series).

CTGGCTCC: the binding signal in the experiment with HOXA2 [3] was 7.01 upbm affinity estimate (log intensity, higher = more binding, comparable within an allelic series); in the experiment with NKX2-6 [8] it was 9.34 upbm affinity estimate (log intensity, higher = more binding, comparable within an allelic series); with MSX2 [9], 9.47 upbm affinity estimate (log intensity, higher = more binding, comparable within an allelic series); with HOXA2 [7], 10.3 upbm affinity estimate (log intensity, higher = more binding, comparable within an allelic series); in the experiment with MSX2 [10], 9.34 upbm affinity estimate (log intensity, higher = more binding, comparable within an allelic series); in the experiment with MSX2 [11], 9.4 upbm affinity estimate (log intensity, higher = more binding, comparable within an allelic series). Further, the binding signal with HOXA2 [12] was 10.5 upbm affinity estimate (log intensity, higher = more binding, comparable within an allelic series); in the experiment with HOXA2 [6] it was 6.91 upbm affinity estimate (log intensity, higher = more binding, comparable within an allelic series).

In the case of GGTTATGA, the binding signal in the experiment with HESX1 was 7.26 upbm affinity estimate (log intensity, higher = more binding, comparable within an allelic series).

For the sequence AATTTATG, the binding signal was 10.1 upbm affinity estimate (log intensity, higher = more binding, comparable within an allelic series) with HOXA2 [3]; 10.7 upbm affinity estimate (log intensity, higher = more binding, comparable within an allelic series) with HOXD13 [13]; 11.9 upbm affinity estimate (log intensity, higher = more binding, comparable within an allelic series) with HOXA2 [7]; 11.6 upbm affinity estimate (log intensity, higher = more binding, comparable within an allelic series) in the experiment with HOXD13 [14]; 11.5 upbm affinity estimate (log intensity, higher = more binding, comparable within an allelic series) with HOXD13 [15]; 10.9 upbm affinity estimate (log intensity, higher = more binding, comparable within an allelic series) with HOXA2 [12]. The binding signal with HOXA2 [6] was 10.1 upbm affinity estimate (log intensity, higher = more binding, comparable within an allelic series).

Turning to GCTAATCA, the binding signal with HOXA2 [3] is 12.5 upbm affinity estimate (log intensity, higher = more binding, comparable within an allelic series); with MSX2 [9], 11 upbm affinity estimate (log intensity, higher = more binding, comparable within an allelic series).

For CCGGTTCC, the binding signal with HOXA2 [3] is 6.98 upbm affinity estimate (log intensity, higher = more binding, comparable within an allelic series); with ALX1 [16] it was 6.06 upbm affinity estimate (log intensity, higher = more binding, comparable within an allelic series); in the experiment with ALX3 [17] it was 7.77 upbm affinity estimate (log intensity, higher = more binding, comparable within an allelic series); in the experiment with NKX2-6 [18], 9.05 upbm affinity estimate (log intensity, higher = more binding, comparable within an allelic series); with HOXA2 [7], 10.1 upbm affinity estimate (log intensity, higher = more binding, comparable within an allelic series); in the experiment with ALX1 [19] it was 6.02 upbm affinity estimate (log intensity, higher = more binding, comparable within an allelic series). Besides, the binding signal with ALX3 [20] is 7.63 upbm affinity estimate (log intensity, higher = more binding, comparable within an allelic series); with ALX3 [21] it was 7.69 upbm affinity estimate (log intensity, higher = more binding, comparable within an allelic series); in the experiment with NKX2-6 [22], 9.2 upbm affinity estimate (log intensity, higher = more binding, comparable within an allelic series); in the experiment with ALX3 [23], 7.7 upbm affinity estimate (log intensity, higher = more binding, comparable within an allelic series); in the experiment with HOXA2 [12] it was 10.4 upbm affinity estimate (log intensity, higher = more binding, comparable within an allelic series); with ALX1 [24], 6 upbm affinity estimate (log intensity, higher = more binding, comparable within an allelic series). The binding signal was 7.77 upbm affinity estimate (log intensity, higher = more binding, comparable within an allelic series) with ALX3 [25] and 6.81 upbm affinity estimate (log intensity, higher = more binding, comparable within an allelic series) in the experiment with HOXA2 [6].

The values are drawn from article PMC11006913.
